Assay outcomes from PubChem BioAssay.
Sampled rows, rich in hits. Any-hit rate of the full collection: about 11%.
USP30 block = human USP30 deubiquitinase inhibition | purified USP30, Ub-rhodamine cleavage fluorescence | inhibition, % at 25 µM | actives 5.3% (n = 47,000) | AID 1645860
USP17 block = human USP17-like deubiquitinase inhibition; actives 6.5% (n = 47,000); inhibition, % at 50 µM; purified USP17, Ub-rhodamine cleavage fluorescence, 3 h; A8MUK1
OTUD3 inh = inhibitors of human OTUD3 deubiquitinase. Q5T2D3. purified OTUD3, Ub-rhodamine fluorescence, 2 h. inhibition, % at 25 µM. actives 0.7% (n = 47,000). AID 1645858
Target sequence (Q5T2D3 whole entry, looked up): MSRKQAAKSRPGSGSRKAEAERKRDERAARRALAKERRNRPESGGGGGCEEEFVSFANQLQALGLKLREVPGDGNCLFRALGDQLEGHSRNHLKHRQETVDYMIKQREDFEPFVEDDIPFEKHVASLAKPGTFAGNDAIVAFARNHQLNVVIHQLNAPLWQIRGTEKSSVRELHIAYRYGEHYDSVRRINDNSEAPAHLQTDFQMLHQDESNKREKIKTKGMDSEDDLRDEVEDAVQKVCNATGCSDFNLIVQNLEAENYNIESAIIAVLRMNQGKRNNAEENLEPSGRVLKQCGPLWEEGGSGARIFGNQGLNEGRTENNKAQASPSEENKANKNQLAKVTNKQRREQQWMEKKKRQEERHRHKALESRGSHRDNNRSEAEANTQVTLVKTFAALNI
USP28 inh = human USP28 deubiquitinase inhibition. purified USP28, Ub-rhodamine cleavage fluorescence, 30 min. inhibition, % at 25 µM. actives 3% (n = 47,000)
Starred values were filed as active, the others as inactive; nt = not tested or not shown. Rule as the data show it: active = inhibition above about 30%; inactive = the rest.

SMILES | USP30 block | USP17 block | OTUD3 inh | USP28 inh
CC(=O)N1CCc2cc(CNC(=O)Nc3cc(C)ccc3C)ccc21 | 67* | 43* | 12 | 13
Cc1noc(C)c1CNc1ccc(Cl)cc1 | 5 | 7 | 3 | 12
CCN1CCN(c2ncc3c(=O)n(CCc4ccccc4)ccc3n2)CC1 | 39* | 26 | 17 | 11
O=C(Nc1ccccc1F)c1ccc(N2CCCC2)nn1 | 0 | -10 | -1 | 13
Cc1cc(C)cc(NC(=O)NCC(O)COc2ccc([N+](=O)[O-])cc2)c1 (configuration not stated) | 17 | 32* | 2 | 27
CCCN1CCN(Cc2nc3nc(C)cc(N4CCOCC4)n3n2)CC1 | 4 | 3 | 2 | -4
CCCN1C(=O)CCc2cc(NC(=O)c3ccccc3)ccc21 | 10 | 2 | 10 | 27
Cc1nn(C)cc1C(C(=O)NC1CCCCC1)N(C(=O)CN1C(=O)c2ccccc2S1(=O)=O)c1ccc2c(c1)OCO2 (configuration not stated) | nt | 56* | 4 | nt
c1csc(-c2nc(Nc3ccc4c(c3)CCC4)c3ccccc3n2)c1 | -86 | 71* | -23 | -40
N#Cc1ccc(Cc2ncc(C(F)(F)F)cc2Cl)s1 | 0 | 3 | 5 | 60*
O=C(Nc1cccc(S(=O)(=O)N2CCCC2)c1)c1ccc2c(=O)n3c(nc2c1)CCCCC3 | 27 | 20 | 1 | 62*
CCOC(=O)c1ccccc1NC(=O)CSc1ccc2nnc(CCNS(=O)(=O)c3ccc(C)cc3)n2n1 | 31* | -2 | 18 | 9
Cc1ccc(-c2nn(-c3ccc(F)cc3)c3c2cnc2cc4c(cc23)OCCO4)cc1 | -23 | 5 | 5 | 0
N#C/C(=C\c1cccc(Oc2ncccn2)c1)c1ccc2c(c1)OCO2 | nt | 30* | 12 | nt
COc1ccc(Cn2ccc3nc(N4CCOCC4)c(C#N)cc3c2=O)cc1 | 54* | 68* | -6 | 31*
O=C(N[C@@H]1C[C@@H](Oc2ccccc2)[C@H](O)[C@H]1N1CCOCC1)C1CCOCC1 | 18 | 13 | -6 | 6
CC(CCc1ccccc1)NC(=O)COc1ccccc1-c1nnc(-c2ccccc2)o1 (configuration not stated) | 41* | 31* | 1 | 6
COc1ccc(CN(C(=O)c2cccc(NS(C)(=O)=O)c2)C2CC2)cc1 | 0 | -1 | 5 | 2
CCCCC/C=C/C/C=C/CCCCCCCC(=O)N[C@@H]1C[C@@H](O)[C@@H](O)NC(=O)[C@@H]2[C@H](O)[C@@H](C)CN2C(=O)[C@@H]([C@@H](C)O)NC(=O)[C@H]([C@H](O)[C@@H](O)c2ccc(O)cc2)NC(=O)[C@@H]2C[C@@H](O)CN2C(=O)[C@H]([C@@H](C)O)NC1=O | -22 | -9 | -15 | -8
CNC(=O)c1cc2c(=O)n3cccc(C)c3nc2n1Cc1ccccc1 | 7 | 80* | 1 | 0
CCOC(=O)C1=C(CN2CCN(c3ccc(F)cc3)CC2)NC(=O)NC1c1ccc(OC)cc1 (configuration not stated) | 34* | 36* | 0 | -2
Cc1cc(N)nn1Cn1nc(C(F)(F)F)cc1C | 7 | 0 | -1 | 2
Cc1ccc(Nc2c(-c3ccccc3O)nc3c[n+](CC(N)=O)ccn23)cc1 | -224 | -64 | -54 | -81
CC1=C(C(=O)Nc2ccccc2)C(c2cccnc2)n2c(nc3ccccc32)N1 (configuration not stated) | 18 | 45* | 8 | 17
Cc1occc1C(=O)N1CCC2(CC1)CCN(c1ncccn1)CC2 | -38 | -17 | -15 | -11
SMILES | USP30 block | USP17 block | OTUD3 inh | USP28 inh
O=C(NCCC1=CCCCC1)c1cc2c(s1)CS(=O)(=O)C2 | nt | 22 | 3 | nt
COc1ccc(NC(=O)Cc2sc(Nc3cccc(OC)c3)nc2O)cc1 | -27 | 1 | -5 | 1
CCOc1ccc(NC(=O)CSC2=NC3(CCCC3)Nc3ccccc32)cc1 | -59 | 30* | -4 | -6
COc1ccc(NC(=O)c2oc(=O)c3ccccc3c2-c2ccccc2)cc1Cl | 0 | 6 | 0 | 1
O=S(=O)(c1ccccc1)c1cnc(-c2ccccc2)nc1Oc1ccc(F)cc1F | 36* | 15 | -3 | 13
CC(=O)Nc1ccc(S(=O)(=O)N2CCCC2c2ccccc2)cc1 (configuration not stated) | 8 | 3 | 3 | 0
O=C(CSc1ncnc2c1oc1ccccc12)Nc1ccc2c(c1)OCCO2 | -16 | 65* | 1 | -1
Cc1ccc(-c2cc(C(=O)Nc3cc(C)ccc3C)[nH]n2)c(O)c1 | -40 | 34* | 9 | -5
CCc1ccccc1NC(=O)CN1C(=O)C2CCCC2=Nc2ccccc21 (configuration not stated) | 10 | 7 | 6 | 5
CC1Oc2ccccc2C(=O)N(Cc2ccc(F)cc2)C1=O (configuration not stated) | 9 | 10 | 6 | 18
Cc1ccc(CCNC(=O)c2cc(OCc3ccc(C)cc3)nc3ccccc23)cc1 | 0 | 10 | 12 | 4
COc1ccccc1S(=O)(=O)N1CC[C@@H]2CN(C)[C@@H]2C1 | 18 | 56* | 7 | 7
CCc1ccccc1NC(=O)COc1ccc(Nc2ccccc2)cc1 | 39* | 46* | 25 | 22
CCc1ccc(NC(=O)Cc2nnc(-c3cnccn3)o2)cc1 | -2 | -2 | 2 | 6
COc1ccc(NS(=O)(=O)c2ccc3oc(SCC(=O)N(C)C4CCS(=O)(=O)C4)nc3c2)cc1 (configuration not stated) | nt | -2 | 2 | nt
CC1Oc2ccccc2C(=O)N(CC(=O)c2ccc3c(c2)OCCO3)C1=O (configuration not stated) | 23 | 13 | 13 | 31*
CCOc1ccc(Nc2cc(C(=O)NCCc3ccccc3)c3ccccc3n2)cc1 | 12 | 56* | -4 | -10
O=C(COc1ccc(C(=O)c2ccccc2)cc1)Nc1ccc2c(c1)OCO2 | 15 | 0 | 0 | 23
Cn1nc(-c2nc(-c3ccccc3)no2)c2c1CCN(C(=O)C1CC1)C2 | 68* | 42* | 13 | 12
CCOc1ccc(Nc2cc(C(=O)NCc3ccc(C)cc3)c3ccccc3n2)cc1 | nt | 53* | 1 | nt
O=C(CN1CCCCCC1)Nc1cc([N+](=O)[O-])ccc1Cl | 28 | 45* | 0 | 21
Cc1ccc(Cn2c(C3CCCO3)nc3ccccc32)cc1 (configuration not stated) | 10 | 0 | -4 | 11
CC(=O)Nc1ccc(SC(C)C(=O)N2CCc3ccccc3C2)cc1 (configuration not stated) | -2 | -14 | -3 | -5
Cc1ccc(-c2nnc(NC(=O)c3ccco3)o2)cc1C | 15 | -6 | 1 | 49*
Cc1ccc(C(C)C(=O)N2CCc3nc4ccccc4c(=O)n3CC2)cc1 (configuration not stated) | 30* | 14 | 16 | 10
c1ccc(CC(CCNc2ncnc3c2oc2ccccc23)c2ccco2)cc1 (configuration not stated) | -14 | 1 | 4 | -1
NC(=O)Cn1c(=O)n(Cc2ccc(C(=O)NC3CCCC3)cc2)c(=O)c2ccccc21 | 29 | 53* | 23 | 23
